Hits are enriched below; roughly 21% of the tested compounds scored in any of these assays.
NS1 inh: influenza NS1 inhibition; actives 0.4% (n = 270,000); Potency, µM (series often up to 46.1 µM), without a hit: at the highest dose activity, positive = more growth; further: potency means the concentration at half of the fitted maximal effect; actives are rising curves; nearly all actives have a fitted effect of over 50% in size
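Recovery from NS1-induced slow growth read by OD600 in budding yeast switched to galactose assay medium (pH 6.0, -URA) at 1:100 dilution. Compound 23 nl per well; the matching strain lacking NS1 serves as control.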
Pf growth 48h: inhibits P. falciparum growth in the first generation, 48 h. P. falciparum luciferase growth in erythrocytes, 48 h. Potency, µM (series often up to 28.7 µM), for the others: top-dose activity change, negative = inhibition, most hits filed as inhibitors. actives 5.9% (n = 310,000). AID 504832; active means well fitted inhibition curve with a large enough effect; inconclusive means small, poorly fitted or top-dose-only effect, or another doubt; inactive means no such curve, though single readings can be large or run the other way; further: potency means the concentration at half of the fitted maximal effect; on the % scale 0 is the no-effect control and ±100 the full control effect
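Growth was read as firefly luciferase luminescence after a 48 h, 37 C, 5% CO2 exposure of compounds to reporter-bearing P. falciparum cultures (0.1% parasitemia, 2% hematocrit final) in Albumax-supplemented RPMI 1640.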
CHX counter: counter-screen for Shiga toxin inhibitors: cycloheximide protein synthesis inhibition; cell reporter, cycloheximide protein synthesis inhibition counterscreen; max response, %; actives 12% (n = 300,000); in the data active means max response mostly above about 13%, no sharp cut-off; inactive means mostly below about 14%; further: read at 38.3 µM for the half of the compounds with a filed dose; 0% is about no effect
SARS PLP yeast: SARS-CoV PLP inhibition in yeast; S. cerevisiae expressing SARS-CoV PLpro, growth rescue; Potency, µM (top dose mostly 32.9 µM), for the others: top-dose activity, positive = growth rescue, actives largely listed as activators; actives 0.19% (n = 330,000); AID 485353; further: potency means the concentration at half of the fitted maximal effect; 0% is about no effect; nearly all actives have a fitted effect of over 55% in size
Pf growth 96h: P. falciparum growth inhibition at 96 hours; P. falciparum luciferase reporter growth, 96 h; Potency, µM (titrated, usually from 28.7 µM), inactives show at the top dose activity change, negative = inhibition, most hits filed as inhibitors; actives 6.9% (n = 320,000); AID 504834; active means well fitted inhibition curve with a large enough effect; inconclusive means small, poorly fitted or top-dose-only effect, or another doubt; inactive means no such curve, though single readings can be large or run the other way; further: potency means the concentration at half of the fitted maximal effect; on the % scale 0 is the no-effect control and ±100 the full control effect
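Plates of compound plus infected erythrocytes (2% hematocrit, 0.05% parasitemia final) incubate 96 hours, 37 C, 5% CO2. Detection reagent added; reduced luminescence from the parasites' luciferase reporter flags inhibition.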
Shiga inhibitor: Shiga toxin inhibition; Vero cells, Shiga toxin protein synthesis inhibition reporter; inhibition, % at 38.7 µM; AID 2315; actives 9.2% (n = 290,000); in the data active means inhibition mostly above about 28%, no sharp cut-off; inactive means mostly below about 43%; further: 0% is about no effect
Active calls of the source: *; [ ] = another dose, or the depositor's remark. Unless noted, the call rests on the fitted dose curve.

Results for CC(=O)c1cccc(NC(=O)C(=O)Nc2cccc3ccccc23)c1 ?
NS1 inh: 0%; Pf growth 48h: 115%; CHX counter: 22*; SARS PLP yeast: 1%; Pf growth 96h: inconclusive; Shiga inhibitor: 32*

Results for CCCOc1cccc(-c2cc(C(=O)N/N=C/c3cccnc3)c3ccccc3n2)c1 ?
NS1 inh: 29%; Pf growth 48h: inconclusive; CHX counter: 30*; SARS PLP yeast: -1%; Pf growth 96h: inconclusive; Shiga inhibitor: 76*

What do the screens show for `CC(C)OCCCNC(=O)c1ccc(NC(=O)C2CCCO2)cc1` (stereo not drawn)?
NS1 inh: 2%; Pf growth 48h: 16%; CHX counter: 8; SARS PLP yeast: -2%; Pf growth 96h: inconclusive; Shiga inhibitor: -5

How did O=C(CSc1nnc(Cn2nnc3ccccc32)o1)N(Cc1ccc(Cl)cc1)c1ccccc1 do in these assays?
NS1 inh: 23%; Pf growth 48h: 10µM*; CHX counter: -2; SARS PLP yeast: 5%; Shiga inhibitor: -14

How did N=c1c2c(ncn1CCCO)Oc1ccc3ccccc3c1C2c1ccccc1 (stereo not drawn) do in these assays?
NS1 inh: -2%; Pf growth 48h: inconclusive; CHX counter: 1; SARS PLP yeast: -1%; Pf growth 96h: inconclusive; Shiga inhibitor: -14

How did CCN(CCNCC(O)COc1ccccc1C(C)C)c1cccc(C)c1 (stereo not drawn) do in these assays?
NS1 inh: 3%; Pf growth 48h: 3.3µM*; CHX counter: -4; SARS PLP yeast: -4%; Pf growth 96h: 5.2µM*; Shiga inhibitor: -7

Results for COc1ccc(NC(=O)Cc2c(SC)c3ccccc3n2Cc2ccccc2)cc1 ?
NS1 inh: -2%; Pf growth 48h: 12µM*; CHX counter: -1; SARS PLP yeast: -6%; Pf growth 96h: 7.4µM*; Shiga inhibitor: 10

What do the screens show for `NS(=O)(=O)c1ccc(CCNC(=O)COC(=O)/C=C/c2cc(Br)ccc2F)cc1`?
SARS PLP yeast: 15%

What do the screens show for `COC(=O)c1[nH]c2cccc(OC)c2c1NC(=O)CCN1CCC(C)CC1`?
NS1 inh: 13%; Pf growth 48h: 8%; CHX counter: -5; SARS PLP yeast: 1%; Pf growth 96h: 1.9µM*; Shiga inhibitor: -9

How did Nc1nc(N2C(=O)C3CC=CCC3C2=O)nn1-c1ccccc1 (stereo not drawn) do in these assays?
NS1 inh: -13%; Pf growth 48h: inconclusive; CHX counter: -2; SARS PLP yeast: 5%; Pf growth 96h: 2.9µM*; Shiga inhibitor: -2

What do the screens show for `CCN1CCN(C(=S)NC(=O)c2cccc(Br)c2)CC1`?
SARS PLP yeast: 12%

How did Cc1c(NC(=O)C2CCCCC2)cc(C(=O)N2CCOCC2)cc1[N+](=O)[O-] do in these assays?
Pf growth 48h: 14%; CHX counter: -2; SARS PLP yeast: 4%; Pf growth 96h: inconclusive; Shiga inhibitor: 13

How did Cc1nc2ccccc2c2nc(NC(=O)Cc3ccccc3)nn12 do in these assays?
NS1 inh: -5%[9.22 µM]; Pf growth 48h: 79%; CHX counter: 10; SARS PLP yeast: -6%; Shiga inhibitor: 42*

How did CCC(C)Nc1nc(-c2ccccn2)nc2ccccc12 (stereo not drawn) do in these assays?
NS1 inh: -3%; CHX counter: -5; SARS PLP yeast: 0%; Pf growth 96h: 0.93µM*; Shiga inhibitor: -6

How did N#Cc1ccccc1OCC(=O)OCC(=O)NC1CCCC1 do in these assays?
Pf growth 48h: 13%; SARS PLP yeast: 3%; Pf growth 96h: -3%

How did CCOC(=O)c1c(C)[nH]c(C)c1S(=O)(=O)N(C)CC(=O)Nc1ccccc1OC do in these assays?
NS1 inh: -9%; Pf growth 48h: 10µM*; CHX counter: 0; SARS PLP yeast: -3%; Pf growth 96h: inconclusive; Shiga inhibitor: 4

Results for COc1ccc(NC(=O)Nc2nnc(-c3ccccc3F)s2)cc1 ?
Pf growth 48h: 5%; CHX counter: -1; SARS PLP yeast: 0%; Pf growth 96h: inconclusive; Shiga inhibitor: -4
